Measurements from publication PMC5540273 (PLoS ONE, 2017).

Tests used:
Conditions in all cases: concentration: 1 μM, replicates: in singlicate; n = 1
SRPK1 = system: SRPK1
SRPK2 = system: SRPK2
SRPK3 = system: SRPK3
STK16 = system: STK16
STK33 = system: STK33
STK35 = system: STK35
STK36 = system: STK36
STK39 = system: STK39
SYK = system: SYK
SgK110 = system: SgK110
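Also: KINOMEscan kinase panel screen.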

SMILES	%Inh (SRPK1) [%]	%Inh (SRPK2) [%]	%Inh (SRPK3) [%]	%Inh (STK16) [%]	%Inh (STK33) [%]	%Inh (STK35) [%]	%Inh (STK36) [%]	%Inh (STK39) [%]	%Inh (SYK) [%]	%Inh (SgK110) [%]
COc1cc2ncn(-c3cc(OCc4ccncc4Br)c(C(N)=O)s3)c2cc1OC [GW854278]	44	0	28	14	6	0	1	0	20	0
O=C1NC(=O)C(c2ccccc2)=C1Nc1cccc(O)c1 [SB-390534]	20	7	0	0	4	2	0	4	6	0
COc1cc2nccc(Nc3ccc(OCc4ccc(NC(C)=O)cc4)cc3)c2cc1OC.Cl [GW440135]	42	12	23	2	15	3	29	3	6	21
COc1cc(Nc2nccc(N3CCC(NC(=O)C4COc5ccccc5O4)C3)n2)cc(OC)c1OC (stereo not shown) [GSK1379761]	65	70	0	70	4	13	40	0	44	0
